Assay outcomes as filed in PubChem.
Sampled rows, rich in hits. Any-hit rate of the full collection: about 12%.
Shiga inhibitor = Shiga toxin inhibition; inhibition, % at 38.7 µM; Vero cells, Shiga toxin protein synthesis inhibition reporter; 290,000 tested, 9.2% active; in the data active means inhibition mostly above about 28%, no sharp cut-off; inactive means mostly below about 43%; further: 0% is about no effect
MARV entry inh = inhibitors of Marburg virus binding or cell entry. Potency, µM (doses to about 37.8 µM), for the others: at the highest dose activity change, negative = inhibition, most hits filed as inhibitors. 300,000 tested, 1.8% active. AID 540276. Marburg virus pseudotyped entry inhibition, cell reporter; calls by dose curve; tested in HEK293 cells; further: potency means the concentration at half of the fitted maximal effect; on the % scale 0 is the no-effect control and ±100 the full control effect
Cycloheximide cs = counter-screen for Shiga toxin inhibitors: cycloheximide protein synthesis inhibition; max response, %; 300,000 tested, 12% active; AID 2314; cell reporter, cycloheximide protein synthesis inhibition counterscreen; in the data active means max response mostly above about 13%, no sharp cut-off; inactive means mostly below about 14%; further: read at 38.3 µM for the half of the compounds with a filed dose; 0% is about no effect
LASV entry inh = Lassa virus entry inhibition | Lassa virus pseudotype entry inhibition, cell reporter | Potency, µM (top dose mostly 37.9 µM), for the others: at the highest dose activity change, negative = inhibition, most hits filed as inhibitors | 300,000 tested, 1.2% active | AID 540256; calls by dose curve; tested in HEK293 cells; further: potency means the concentration at half of the fitted maximal effect; on the % scale 0 is the no-effect control and ±100 the full control effect; nearly all actives have a fitted effect of over 50% in size
* marks the source's active call; other numbers are inactive results; ? = inconclusive; / = no result shown; ! = a repeat was not active; [ ] = remark or other dose.

SMILES	Shiga inhibitor	MARV entry inh	Cycloheximide cs	LASV entry inh
CC1CCN(C(=O)CSc2nc3c(cnn3-c3ccccc3)c(=O)[nH]2)CC1	14	/	-3	/
Cc1ccc(SCC(=O)Nc2nccs2)cc1	71*	7%	42*	3%
COC(=O)CCC(=O)c1ccn(S(=O)(=O)c2ccccc2)c1	-3	/	-6	/
C=C1c2ccccc2NC(=O)N1c1ccc(OC)cc1	36	/	12*	/
Cc1ccc(C(=O)CSc2nnc(CNc3ccc(C)cc3C)n2Cc2ccco2)cc1	-9	?	2	26µM*
COc1ccc(Cl)cc1NS(=O)(=O)c1cccc(C(=O)NCC2(N(C)C)CCCCC2)c1	-12	?	3	-28%
Cc1cc(C(=O)N/N=C/c2c[nH]c3ccccc23)c(C)o1	26	?	27*	23%
CCCC[n+]1c(-c2ccc(Cl)cc2Cl)csc1Nc1ccccc1	24	1%	18	13%
COc1ccc2cc3cc(C(=O)NCc4ccccc4OC)oc3nc2c1	/	1%[46.1 µM]	/	?
N=c1sccn1CC(=O)NCc1ccc(Cl)cc1Cl	-4	13µM*	9	8%[46.1 µM]
Cc1ccc(Nc2c(-c3cccnc3)nc3ccc(Cl)cn23)cc1	/	1%[46.1 µM]	/	-28%[46.1 µM]
COC(=O)C(CCSC)NC(=O)c1cc2c(n(-c3ccccc3)c1=O)CCCC2=O (stereo not given)	38	?	16*	0%[46.1 µM]
COc1cccc(-c2nnc(NC(=O)Cc3cccs3)s2)c1	32	-13%	22*	15%
C#CCSc1nnc(-c2ccc([N+](=O)[O-])cc2)o1	58*	/	23*	/
O=c1c2ccccc2[nH]c(=S)n1CC1CCCO1 (stereo not given)	/	3%	/	-7%
CC(Nc1c[nH]c(=O)[nH]c1=O)c1ccccc1 (stereo not given)	-4	1%[46.1 µM]	-4	5%[46.1 µM]
O=C(CCCN1C(=O)c2ccccc2C1=O)N1CC[C@@H](c2ccccc2)C1	/	0%	/	/
Cc1cc(OCC(F)(F)C(F)(F)C(F)(F)C(F)F)nc(N)n1	78*	15%	46*	6%
Cc1cc(C)c2cc(CN(CC3CCCO3)C(=S)NCc3ccco3)c(=O)[nH]c2c1 (stereo not given)	-11	-10%[46.1 µM]	-4	-17%
O=C(Nc1ccc2c(c1)OCCO2)C1CCC1	28	?	21	25%
CCOc1ccc(CCNC(=O)c2ccc(CS(=O)Cc3ccc(Cl)cc3)o2)cc1 (stereo not given)	16	/	5	-14%[46.1 µM]
Cc1ccc(Cn2c(=N)n(CC(=O)c3ccccc3)c3ccccc32)cc1	11	/	-4	/
CCSc1nc2sc3c(c2c(=O)[nH]1)CCCC3	-10	8%	-2	-2%
CN(Cc1ccc(Cl)c(Cl)c1)C(=O)CN1C(=O)NC2(CCCC2)C1=O	/	?	/	1%
COc1ccc(/C=C/C(=O)c2ccncc2)c2ccccc12	2	?	7	-15%
SMILES	Shiga inhibitor	MARV entry inh	Cycloheximide cs	LASV entry inh
COc1c(C(N)=O)cc(-c2ccc(Cl)cc2)cc1-c1ccc(S(N)(=O)=O)cc1	/	/	/	25µM*
Cc1ccc2occ(CN3CCN(c4ccccc4)CC3)c(=O)c2c1	8	8%	3	-5%
Cc1ccccc1-n1ncc2c1CC(C)(C)CC2NC(=O)CCCN1CCCC1=O (stereo not given)	-4	10%	-3	2%
CCCCc1n[nH]c2c1/C(=N/O)CC(c1ccccc1)C2 (stereo not given)	66	?	27*	?
CC(=O)N1CCN(c2ccc(NC(=O)c3ccc([N+](=O)[O-])o3)cc2Cl)CC1	50*	?	25*	?
COc1ccc(-c2nc3ccc(C(=O)NCc4ccccc4)cc3nc2-c2ccc(OC)cc2)cc1	/	/	/	19%[46.1 µM]
COc1ccccc1OCC(=O)NCCS(=O)(=O)N1CCN(c2ccccc2OC)CC1	/	/	/	-3%[46.1 µM]
CC1CC(C)CN(S(=O)(=O)c2cccc3nsnc23)C1 (stereo not given)	2	/	-2	/
Cc1ccccc1Nc1nc(N)nc(COC(=O)c2cccc(S(=O)(=O)N(C)C)c2)n1	-4	7%	-3	-14%
CNC(=O)N(O)C1N(/N=C/c2ccccc2O)C(=S)SC1(C)C (stereo not given)	28	-4%[46.1 µM]	15*	14%
O=C(c1ccccc1)c1cc(-c2ccccc2)on1	-6	0%	19*	-17%
O=C(NC1CCCCCC1)c1cccc(N2CCCC2=O)c1	33*	?	46*	-25%
C=CCn1c(SCC(=O)/C(C#N)=C(\C)N)nnc1C1CCCCC1	39	22%	-3	?
O=C(Cc1cccc(Cl)c1)Nc1ccc(Br)cc1	26	27%[46.1 µM]	17*	/
Cc1cc(F)ccc1NC(=O)C1CSC2(C)CCC(=O)N12 (stereo not given)	/	?	/	-10%[46.1 µM]
CCC(c1nnnn1C(C)(C)C)N1CCN(c2cc(Cl)ccc2C)CC1 (stereo not given)	-12	10µM*	-4	13µM*
CCOc1ccc2oc(C(=O)N(CC)CC(=O)Nc3c(F)cccc3F)c(C)c2c1	/	-16%	/	-12%
CN(C)S(=O)(=O)c1cccc(C(=O)NC2CCCc3ccccc32)c1 (stereo not given)	-14	1%	-1	19%
c1ccc(-c2nnc(-c3ccccc3)nn2)cc1	91*	?	51*	?
COc1ccccc1NC(=O)CSc1nnc(C2CCCCC2)n1-c1ccccc1	-2	?	-2	?
COc1ccccc1-n1cc(C(=O)NCC(=O)N2CCN(c3ccccn3)CC2)c2ccccc2c1=O	14	/	16*	/
COC(=O)c1cc(CNC(=O)c2ccccc2OCc2c(C)noc2C)ccc1OC	29	-7%[46.1 µM]	-2	-24%[46.1 µM]
O=C(N/N=C/c1ccc(OC2CSC2)cc1)c1ccccc1	127*	-23%	50*	-8%
COc1cc(Nc2ncnc3onc(-c4ccc(Cl)cc4)c23)cc(OC)c1	/	/	/	-22%[46.1 µM]
O=C(N/N=C/c1cccnc1)C1CC1(c1ccccc1)c1ccccc1 (stereo not given)	-9	?	-9	-5%
SMILES	Shiga inhibitor	MARV entry inh	Cycloheximide cs	LASV entry inh
NS(=O)(=O)c1ccc(NCC2COc3ccccc3O2)c([N+](=O)[O-])c1 (stereo not given)	63	?	16*	2%[46.1 µM]
O=C(Nc1ccccc1C(=O)OCC(=O)c1c[nH]c2ccccc12)c1ccco1	82*	?	57*	?
O=C(NCCCN1CCOCC1)c1cccnc1SCc1ccccc1Cl	15	/	11	/
O=C(CCSc1ccccc1)NCCSCc1ccco1	7	-24%	11*	-1%
Cc1ccc(OCc2cc(C(=O)N(C)CCc3ccccn3)no2)cc1C	109*	/	83*	/
COc1ccc(-c2csc(CCn3nc(C)cc3C)n2)cc1	24	?	20*	?
O=C(Nc1ccc([N+](=O)[O-])cc1)c1ccccc1	73*	?	47*	11%[46.1 µM]
Cc1cc(C(=O)Nc2ccc(Cl)cc2)c(C)n1-c1ccccc1	7	1.1µM*	6	?
O=C(NCC1CC1)Nc1cccc(C(F)(F)F)c1	17	2%[46.1 µM]	3	-17%[46.1 µM]
